Molecules are shown by their SMILES. Records with an inconclusive call do not appear. Where a call stands in place of a potency, no number is given. A structure can be active in one record and inactive in another. Activity calls are given as the source filed them. Calls come from the whole dose curve; as a rule, active = well fitted cell-killing curve with a large enough effect in the repeat runs; inconclusive = weak or mixed curves, or effect the other way; inactive = no such curve, though single readings can be large or run the other way.
Potency is the fitted concentration of half-maximal effect.

The nature of the assay: qHTS assay to identify small molecule agonists of the RXR signaling pathway - cell viability counter screen (AID 1159529). Note: nearly all actives have a fitted effect of over 50% in size. Conditions: RXR-alpha-bla HEK293T viability, CellTiter-Glo, 16 h; series mostly up to 76.8 µM; activity change, negative = cytotoxicity: at the top concentration. A digest of the protocol:
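Luminescence from CellTiter-Glo (30 min, RT) measured viability in the same wells as the beta-lactamase reporter readout. Cells: GeneBLAzer RXR-alpha HEK 293T, 2% charcoal-stripped FBS. Compound exposure 16 hr, 37 C.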
As to `CS(=O)(=O)c1ccc(Cl)cc1`, the Potency result was “inactive”. With `CCCCCCCCC(=O)O`, the Potency entry was “inactive”. For the molecule `Nc1cccc(C(F)(F)F)c1`, the Potency result is “inactive”. Still for that read-out and setting: in the case of `C=CC(=O)NCOCCCC` it was “inactive”; in that of `CCOC(=O)c1ccc(O)cc1`, “inactive”; in that of `Nc1cccc(N)n1`, “inactive”. Consider `OC[C@H]1O[C@@H](Oc2ccc(O)cc2)[C@H](O)[C@@H](O)[C@@H]1O`, for which the Potency entry was “inactive”.

As to `Cc1cc(C)c(O)c(C)c1`, the Potency entry was “inactive”. Same read-out and setting: in the case of `O=Cc1ccc(CO)o1` it was “inactive”. Consider `CCCCCCCCCCCC(=O)N(C)CC(=O)O`, for which the activity change, negative = cytotoxicity is 3.37% [at 6.97 µM] (inactive).

As to `CCCCC(CC)COC(=O)c1ccc(C(=O)OCC(CC)CCCC)cc1` (stereo not given), the Potency entry is “inactive”. On to `CCCCC(=O)O`, for which the Potency entry is “inactive”. Take `COCN(COC)c1nc(N(COC)COC)nc(N(COC)COC)n1`: the Potency entry was “inactive”. Take `NCCNCCNCCN`: the “activity change, negative = cytotoxicity” value was -1.08% [at 35.3 µM] (inactive). On to `CC(=O)OC/C=C(\C)CCC=C(C)C`, for which the Potency entry is “inactive”. `Cc1cccc(C)c1[N+](=O)[O-]`: the “activity change, negative = cytotoxicity” value was 5.31% (inactive). For the molecule `N#CCC(=O)O`, the Potency result is “inactive”. Turning to `CC1=CC(=O)CC(C)(C)C1`, the Potency is 25.3 µM (active) and inactive. On the same count and under the same terms, for `CCCCCCC(=O)O` the value was “inactive”; for `CCCOC(=O)NCCCN(C)C`, “inactive”. On the same count and under the same terms, in the case of `CN1CCCC1=O` it was “inactive”. On the same count and under the same terms, in the case of `CC(C=O)Cc1ccc(C(C)(C)C)cc1` (stereo not given) it was “inactive”; in that of `OCC(O)CS` (stereo not given), “inactive”. Regarding `O=C1OC(=O)c2c(Cl)c(Cl)c(Cl)c(Cl)c21`, the Potency result is “inactive”. On the same count and under the same terms, in the case of `CCOC(=O)CC(=O)OCC` it was “inactive”; in that of `Cc1cc(C)cc(O)c1`, “inactive”. The same measure, in the same setting: for `COC(=O)/C=C\C(=O)OC` the value was “inactive”; for `OCCOCCOCCOCCOCCO`, “inactive”; for `O=C(Cl)c1ccc(C(=O)Cl)cc1`, “inactive”. For the molecule `C[Si](C)(C)N[Si](C)(C)C`, the Potency entry is “inactive”.

The values above are taken from PubChem BioAssay (Tox21).
